In PubChem BioAssay (NCATS):
Inconclusive results are not listed. The source made the active and inactive calls. Calls come from the whole dose curve; as a rule, active = well fitted curve in the direction sought with a large enough effect; inconclusive = small, poorly fitted or top-dose-only effect, or another doubt; inactive = no such curve, though single readings can be large; an effect the other way counts as inactive or inconclusive.

Assays:
[1] = biological target: Rap guanine nucleotide exchange factor 3 (Homo sapiens) (UniProt O95398); test: Confirmatory qHTS for antagonist of cAMP-regulated guanine nucleotide exchange factor 3 (EPAC1) (AID 1645880); note: nearly all actives have a fitted effect of over 55% in size; note: potency is the fitted concentration of half-maximal effect
Outline: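 Nucleotide exchange uses 100 nM EPAC1, 250 nM RAP1B-BODIPY-GDP and 50 uM GDP, with compounds in a concentration-titration series. After 5 min at room temperature, fluorescence (480 nm ex/540 nm em) is read every 5 min for 30 min. Data are normalized to control ATA and DMSO.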

[2] = biological target: Rap guanine nucleotide exchange factor 3 (Homo sapiens) (UniProt O95398); test: Confirmatory qHTS for agonist of cAMP-regulated guanine nucleotide exchange factor 3 (EPAC1) (AID 1645881); note: nearly all actives have a fitted effect of over 75% in size; note: potency is the fitted concentration of half-maximal effect;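 for activation: EPAC1 catalysed release of BODIPY-GDP from Rap1B seen as fluorescence loss; 100% = effect of cAMP agonist control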
[3] = biological target: Rap guanine nucleotide exchange factor 4 (Homo sapiens) (UniProt Q8WZA2); test: Confirmatory qHTS for agonist of cAMP-regulated guanine nucleotide exchange factor 4 (EPAC2) (AID 1645884);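 note: nucleotide exchange releases bodipy-GDP from Rap1 and this lowers its fluorescence; nearly all actives have a fitted effect of over 65% in size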; note: potency is the fitted concentration of half-maximal effect; for activation: % is set by controls: 0 for no effect and ±100 for the full control effect
[4] = biological target: Rap guanine nucleotide exchange factor 4 (Homo sapiens) (UniProt Q8WZA2); test: Confirmatory qHTS for antagonist of cAMP-regulated guanine nucleotide exchange factor 4 (EPAC2) (AID 1645885); note: nearly all actives have a fitted effect of over 25% in size; note: potency is the fitted concentration of half-maximal effect; for activity change, negative = inhibition: % is set by controls: 0 for no effect and ±100 for the full control effect
[5] = biological target: Rap guanine nucleotide exchange factor 3 (Homo sapiens) (UniProt O95398); test: Counterscreen qHTS for antagonist of cAMP-regulated guanine nucleotide exchange factor 3 (EPAC1) (AID 1645888);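 note: fluorescence loss as bound BODIPY-GDP is released from Rap1B; % of control where 0% means no effect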
Outline: (§1)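 Measured: fluorescence of BODIPY-GDP bound to Rap1B, which falls as exchange proceeds. Conditions include 50 uM competing GDP, 5 and 30 min reads, and a later cAMP challenge for antagonist detection.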

[6] = biological target: Rap guanine nucleotide exchange factor 3 (Homo sapiens) (UniProt O95398); test: Counterscreen qHTS for agonist of cAMP-regulated guanine nucleotide exchange factor 3 (EPAC1) (AID 1645889); note: nearly all actives have a fitted effect of over 40% in size; note: potency is the fitted concentration of half-maximal effect; for activation: % of control where 0% means no effect
Outline: as §1

Chain of Rap guanine nucleotide exchange factor 3 (Homo sapiens) (O95398 whole entry, looked up): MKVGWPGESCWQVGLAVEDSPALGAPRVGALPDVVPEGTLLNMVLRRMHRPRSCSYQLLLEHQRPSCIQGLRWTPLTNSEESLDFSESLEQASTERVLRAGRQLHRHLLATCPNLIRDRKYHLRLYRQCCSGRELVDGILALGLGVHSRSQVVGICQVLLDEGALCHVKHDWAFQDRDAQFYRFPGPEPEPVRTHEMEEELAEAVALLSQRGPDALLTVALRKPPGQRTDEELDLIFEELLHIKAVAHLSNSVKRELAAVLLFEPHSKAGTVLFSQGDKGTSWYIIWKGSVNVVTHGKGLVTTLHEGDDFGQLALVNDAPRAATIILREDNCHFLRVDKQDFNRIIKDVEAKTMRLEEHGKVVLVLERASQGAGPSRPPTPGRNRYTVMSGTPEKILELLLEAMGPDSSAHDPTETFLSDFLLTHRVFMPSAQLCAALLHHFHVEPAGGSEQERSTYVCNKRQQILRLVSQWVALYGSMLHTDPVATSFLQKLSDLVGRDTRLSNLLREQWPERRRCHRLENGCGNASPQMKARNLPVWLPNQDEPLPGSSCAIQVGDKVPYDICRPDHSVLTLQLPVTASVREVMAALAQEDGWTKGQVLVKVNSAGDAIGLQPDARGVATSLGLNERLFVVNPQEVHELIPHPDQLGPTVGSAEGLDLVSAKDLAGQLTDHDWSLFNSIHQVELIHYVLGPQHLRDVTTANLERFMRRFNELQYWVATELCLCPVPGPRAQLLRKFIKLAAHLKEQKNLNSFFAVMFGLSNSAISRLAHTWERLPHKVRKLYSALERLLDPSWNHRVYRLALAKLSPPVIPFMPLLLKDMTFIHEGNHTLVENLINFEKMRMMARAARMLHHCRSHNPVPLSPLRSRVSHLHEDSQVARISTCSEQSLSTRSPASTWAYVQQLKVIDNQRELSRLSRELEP
Chain of Rap guanine nucleotide exchange factor 4 (Homo sapiens) (Q8WZA2 whole entry, looked up): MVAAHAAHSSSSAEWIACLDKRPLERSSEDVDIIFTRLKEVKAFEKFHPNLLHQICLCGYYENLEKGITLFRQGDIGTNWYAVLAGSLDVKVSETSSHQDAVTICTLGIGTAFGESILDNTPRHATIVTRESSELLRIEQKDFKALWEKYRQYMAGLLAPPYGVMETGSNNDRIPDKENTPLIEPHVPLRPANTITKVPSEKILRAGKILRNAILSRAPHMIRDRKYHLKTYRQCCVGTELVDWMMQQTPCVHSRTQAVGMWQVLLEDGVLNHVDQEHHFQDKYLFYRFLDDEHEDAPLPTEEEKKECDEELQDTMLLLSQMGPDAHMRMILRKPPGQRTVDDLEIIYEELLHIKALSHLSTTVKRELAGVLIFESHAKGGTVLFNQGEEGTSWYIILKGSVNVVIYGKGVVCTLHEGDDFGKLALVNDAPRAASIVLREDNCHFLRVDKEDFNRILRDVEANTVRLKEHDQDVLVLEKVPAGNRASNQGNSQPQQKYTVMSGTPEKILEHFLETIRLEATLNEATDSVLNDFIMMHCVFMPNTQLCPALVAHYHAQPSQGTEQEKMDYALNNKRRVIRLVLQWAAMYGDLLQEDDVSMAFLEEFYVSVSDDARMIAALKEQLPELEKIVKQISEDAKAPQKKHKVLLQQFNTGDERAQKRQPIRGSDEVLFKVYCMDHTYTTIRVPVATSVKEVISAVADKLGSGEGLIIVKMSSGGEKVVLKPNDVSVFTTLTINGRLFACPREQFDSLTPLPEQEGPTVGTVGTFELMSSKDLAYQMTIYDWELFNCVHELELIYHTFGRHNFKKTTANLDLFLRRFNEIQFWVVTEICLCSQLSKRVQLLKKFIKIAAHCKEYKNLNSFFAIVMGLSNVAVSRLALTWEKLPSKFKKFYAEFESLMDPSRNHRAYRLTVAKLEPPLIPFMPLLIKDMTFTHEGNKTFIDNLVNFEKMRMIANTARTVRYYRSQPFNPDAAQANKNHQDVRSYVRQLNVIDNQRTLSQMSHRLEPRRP

O=C(O)c1ccc(/C=N/N2CCN(Cc3cccc4ccccc34)CC2)cc1
inactive: Potency [1] | Potency [2] | activation [3] 4.54% [at 17.1 µM, percent relative to cAMP agonist control] | Potency [4] | activity change, negative = inhibition [5] -6.71% [at 30.8 µM] | activation [6] 4.41% [at 30.8 µM]

COC(=O)c1sccc1NS(=O)(=O)c1ccccc1[N+](=O)[O-]
inactive: Potency [1] | Potency [2] | activation [3] -1.71% [at 17.1 µM, percent relative to cAMP agonist control] | Potency [4] | activity change, negative = inhibition [5] -0.412% [at 30.8 µM] | activation [6] 33.8% [at 30.8 µM]

COc1ccccc1-n1c(-c2ccccc2)c[n+]2c1CCc1ccccc1-2
inactive: Potency [1] | Potency [2] | Potency [3] | Potency [4] | Potency [5] | Potency [6]

Cn1c2ccccc2c2cc(/C=N/NC(=O)c3cc(O)ccc3O)ccc21
active: Potency [1] 25.1 µM
inactive: Potency [2] | activation [3] -2.01% [at 17.1 µM, percent relative to cAMP agonist control] | Potency [4] | activity change, negative = inhibition [5] -0.77% [at 30.8 µM] | activation [6] 29.4% [at 30.8 µM]

COc1ccc(C(=O)c2ccccc2)c2c(O)ccc(C(=O)c3ccccc3)c12
inactive: Potency [1] | Potency [2] | Potency [3] | Potency [4] | Potency [5] | Potency [6]

COc1ccc(/C=C2\SC(=S)N(NS(=O)(=O)c3ccc(C)cc3)C2=O)c(OC)c1
inactive: Potency [2] | activation [3] 6.75% [at 17.1 µM, percent relative to cAMP agonist control] | Potency [4] | activity change, negative = inhibition [5] 7.67% [at 30.8 µM] | activation [6] 20% [at 30.8 µM]
active: Potency [1] 14.1 µM

CC(C)(C)c1ccc(C(CC(=O)O)NC(=O)CSc2ccccc2)cc1 (stereo unspecified)
inactive: Potency [1] | Potency [2] | Potency [3] | Potency [4] | Potency [5] | Potency [6]

COc1ccc(NC(=O)CS(=O)(=O)Cc2ccccc2)c([N+](=O)[O-])c1
inactive: Potency [1] | Potency [2] | activation [3] 7.06% [at 17.1 µM, percent relative to cAMP agonist control] | Potency [4] | activity change, negative = inhibition [5] -9.05% [at 30.8 µM] | activation [6] 8.04% [at 30.8 µM]

Oc1ccc(/C=N/Nc2ncnc3c2ncn3Cc2ccccc2)cc1O
active: Potency [1] 3.55 µM
inactive: Potency [2] | activation [3] 4.96% [at 17.1 µM, percent relative to cAMP agonist control] | Potency [4] | activity change, negative = inhibition [5] -13.7% [at 30.8 µM] | activation [6] 1.06% [at 30.8 µM]

Cc1c(CCC(=O)O)c(=O)oc2cc(OCc3ccc(Br)cc3)ccc12
inactive: Potency [1] | Potency [2] | Potency [3] | Potency [4] | Potency [5] | Potency [6]

CCOc1ccc(CCNC(=O)c2cccc(S(=O)(=O)N3CCCCC3)c2)cc1OCC
inactive: Potency [1] | Potency [2] | Potency [3] | Potency [4] | Potency [5] | Potency [6]

O=C(c1ccccc1)c1nn(-c2ccccc2)c(=O)cc1-c1ccccc1
inactive: Potency [1] | Potency [2] | Potency [3] | Potency [4] | Potency [5] | Potency [6]

CC(C)(C)C(=O)Nc1ccc2nc(SCC(=O)N3CCc4ccccc43)sc2c1
inactive: Potency [1] | Potency [2] | Potency [3] | Potency [4] | Potency [5] | Potency [6]

O=C(Nc1nncs1)c1ccccc1NS(=O)(=O)c1cccs1
inactive: Potency [1] | Potency [2] | Potency [3] | Potency [4] | Potency [5] | Potency [6]

COc1ccc(N2CCN(C(=O)c3noc4c3CCCCC4)CC2)cc1
inactive: Potency [1] | Potency [2] | Potency [3] | Potency [4] | Potency [5] | Potency [6]

COc1cccc(-n2nnc3c(=O)n(C/C=C/c4ccccc4)cnc32)c1
inactive: Potency [1] | Potency [2] | activation [3] 6.54% [at 17.1 µM, percent relative to cAMP agonist control] | Potency [4] | activity change, negative = inhibition [5] 2.95% [at 30.8 µM] | activation [6] 17.3% [at 30.8 µM]

CCc1cccc(C)c1NC(=O)c1cc2ccccc2o1
inactive: Potency [1] | Potency [2] | Potency [3] | Potency [4] | Potency [5] | Potency [6]

Cc1ccc(CNC(=O)c2ccc3c(=O)[nH]c4c(C(=O)NCC5CCCO5)sc(=S)n4c3c2)cc1 (stereo unspecified)
active: Potency [1] 84.9 µM
inactive: Potency [2] | Potency [3] | Potency [4] | Potency [5] | Potency [6]

Cn1c(COc2ccc(Cl)cc2)nc2ccccc2c1=O
active: Potency [1] 25.1 µM
inactive: Potency [2] | activation [3] 4.13% [at 17.1 µM, percent relative to cAMP agonist control] | Potency [4] | activity change, negative = inhibition [5] 1.04% [at 30.8 µM] | activation [6] 5.9% [at 30.8 µM]

N#C/C(=C/c1ccc(N2CCOCC2)o1)c1nc2ccccc2[nH]1
active: Potency [2] 112 µM | Potency [3] 89.1 µM | Potency [4] 42.6 µM | Potency [6] 63.1 µM
inactive: Potency [1] | Potency [5]

CCOC(=O)CN1C(=O)c2ccccc2Sc2ncccc21
inactive: Potency [1] | Potency [2] | activation [3] 0% [at 17.1 µM, percent relative to cAMP agonist control] | Potency [4] | Potency [5] | Potency [6]

COC(=O)C1=C(C)N(Cc2ccco2)C(=O)/C1=C\c1ccc(N(C)C)cc1
inactive: Potency [1] | Potency [2] | Potency [3] | Potency [4] | Potency [5] | Potency [6]

COc1ccccc1N1CCN(c2ncnc3onc(-c4ccc(F)cc4)c23)CC1
inactive: Potency [1] | Potency [2] | Potency [3] | Potency [4] | Potency [5] | Potency [6]

CC(C)(C)c1ccc(CC(=O)N2CCC2(C)C(=O)NS(=O)(=O)c2ccccc2)cc1 (stereo unspecified)
inactive: Potency [1] | Potency [2] | activation [3] 0.17% [at 17.1 µM, percent relative to cAMP agonist control] | Potency [4] | activity change, negative = inhibition [5] -2% [at 30.8 µM] | activation [6] 19.6% [at 30.8 µM]

Cc1ccc(S(=O)(=O)N2CCCCC2)cc1C(=O)NCCC1=CCCCC1
inactive: Potency [1] | Potency [2] | Potency [3] | Potency [4] | Potency [5] | Potency [6]

O=C(NC1CCN(Cc2ccccc2)CC1)c1cn(-c2ccccc2)nc1-c1cccnc1
inactive: Potency [1] | Potency [2] | Potency [3] | Potency [4] | Potency [5] | Potency [6]

CCOC(=O)c1ccccc1NC(=O)CSc1nccn1Cc1ccco1
inactive: Potency [1] | Potency [2] | Potency [3] | Potency [4] | Potency [5] | Potency [6]

COC(=O)CSc1nc2c(c(=O)n(C)c(=O)n2C)n1CCCc1ccccc1
inactive: Potency [1] | Potency [2] | activation [3] 4.31% [at 17.1 µM, percent relative to cAMP agonist control] | Potency [4] | activity change, negative = inhibition [5] -3.64% [at 30.8 µM] | activation [6] 0.96% [at 30.8 µM]

O=[N+]([O-])c1ccc(Cc2ccccn2)c([N+](=O)[O-])c1
inactive: Potency [1] | Potency [2] | Potency [3] | outcome [4] inactive; activator; fitted 0.12 uM [at 12.7 µM] | Potency [5] | Potency [6]

Cc1cc(C(=O)COC(=O)C2COc3ccccc3O2)c(C)n1CC1CCCO1 (stereo unspecified)
inactive: Potency [1] | Potency [2] | Potency [3] | Potency [4] | Potency [5] | Potency [6]

CN(Cc1ccccc1F)c1nc(-c2cccs2)nc2ccccc12
inactive: Potency [1] | Potency [2] | activation [3] 0% [at 17.1 µM, percent relative to cAMP agonist control] | Potency [4] | activity change, negative = inhibition [5] -18.6% [at 30.8 µM] | activation [6] 4.35% [at 30.8 µM]

CC(=O)Nc1nc(C)c(Oc2ccc(Cl)cc2Cl)c(=O)[nH]1
inactive: Potency [1] | Potency [2] | activation [3] 0% [at 17.1 µM, percent relative to cAMP agonist control] | Potency [4] | activity change, negative = inhibition [5] -5.48% [at 30.8 µM] | activation [6] 7.36% [at 30.8 µM]

COC(=O)C(C)N(C(=O)c1ccc(Cl)cc1)c1c(C)cccc1C (stereo unspecified)
inactive: Potency [1] | Potency [2] | Potency [3] | Potency [4] | Potency [5] | Potency [6]

Cc1ccc(-n2nc3c(=O)n(CCCC(=O)NCc4ccccc4C)nc(C)c3c2C)cc1
inactive: Potency [1] | Potency [2] | Potency [3] | Potency [4] | Potency [5] | Potency [6]

CCCc1cc2c(cc1N(C)S(=O)(=O)c1ccccc1)OCO2
inactive: Potency [1] | Potency [2] | Potency [3] | Potency [4] | Potency [5] | Potency [6]

O/C=c1\ccc2cccc3nc(C(F)(F)F)nc1c23
inactive: Potency [1] | Potency [4] | Potency [5]
active: Potency [2] 100 µM | Potency [3] 100 µM | Potency [6] 39.8 µM

Cc1onc(-c2ccccc2)c1C(=O)c1c[nH]c(C(=O)NCCCN2CCOCC2)c1
inactive: Potency [1] | Potency [2] | activation [3] -2.44% [at 17.1 µM, percent relative to cAMP agonist control] | Potency [4] | activity change, negative = inhibition [5] -20.3% [at 30.8 µM] | activation [6] -11.1% [at 30.8 µM]

CN(C)c1ccc(/C=C/C(=O)c2ccc3c(c2)OCO3)cc1
inactive: Potency [1] | Potency [5]
active: Potency [2] 112 µM | Potency [3] 112 µM | Potency [4] 37.9 µM | Potency [6] 79.4 µM

O=C(O)COc1ccc(NC(=O)C(c2ccccc2)c2ccccc2)cc1
inactive: Potency [1] | Potency [2] | Potency [3] | Potency [5] | Potency [6]
active: Potency [4] 33.8 µM

O=C1NN(c2cccc(Br)c2)C(=O)/C1=C\c1ccccc1
inactive: Potency [2] | Potency [3] | Potency [4] | Potency [5] | Potency [6]
active: Potency [1] 33.8 µM

CCOc1cc(/C=N/NC(=O)c2ccc3c(c2)OCCO3)cc(Br)c1O
inactive: Potency [2] | Potency [3] | Potency [4] | Potency [5] | Potency [6]
active: Potency [1] 30.1 µM
